Laboratory results as given in the supplement of paper PMC12494721.
Counter-ions that a name gives are not always drawn.

Tests used:
Details in all cases: incubation time: 27 h, anaerobic, 37 °C;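 for the amine columns active = adjusted P below 0.05 in both replicates with a change the same way and a mean fold change under 0.8 or over 1.25; inactive = the rest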
[1] = test system: Clostridium sporogenes DSM 1664; test: growth (OD595) fold change vs plate DMSO controls (fold change (ratio)); higher = more growth
Procedure, shortened: (§1)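 The 96-well mGAM cultures had been kept anaerobic for 27 h at 37 °C before being shaken and read at 595 nm. Blank subtraction, compound background correction with 20 µM compound solutions in water, and a calibration factor of 5 turned the readings into OD. Growth is given as the fold change versus the median of plate DMSO controls. Fold changes above 1.5 were set to NA, and the values are means of 2 biological replicates.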

Escherichia coli IAI1 [2] = test: as above
Procedure, shortened: as §1

[3] = test system: Klebsiella aerogenes DSM 30053; test: as above
Procedure, shortened: as §1

[4] = test system: Ruminococcus gnavus DSM 108212; test: as above
Procedure, shortened: as §1

[5] = test system: Klebsiella aerogenes DSM 30053; test: fold change of Histamine concentration vs plate DMSO controls (fold change (ratio)); higher = more amine produced, active = hit call of the paper (significant change in both replicates, either direction)
Procedure, shortened: (§2)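 In 80 µL wells, cultures of four gut bacterial strains in mGAM started at OD 0.1 before a 1:1 dilution and grew anaerobically at 37 °C for 27 h. Compounds were added to 20 µM final, except sweeteners at 50 µM final. After extraction of whole cultures with cold acetonitrile/methanol plus 0.1% formic acid and centrifugation, amines were measured by LC–triple-quadrupole MS in dynamic MRM mode against external calibration curves, with within-batch drift correction. Values give fold change over DMSO controls on the same plate, averaged across 2 biological replicates.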

[6] = test system: Clostridium sporogenes DSM 1664; test: fold change of Tryptamine concentration vs plate DMSO controls (fold change (ratio)); higher = more amine produced, active = hit call of the paper (significant change in both replicates, either direction)
Procedure, shortened: as §2

[7] = test system: Ruminococcus gnavus DSM 108212; test: as above
Procedure, shortened: as §2

Escherichia coli IAI1 [8] = test: fold change of Putrescine concentration vs plate DMSO controls (fold change (ratio)); higher = more amine produced, active = hit call of the paper (significant change in both replicates, either direction)
Procedure, shortened: as §2

[9] = test system: Klebsiella aerogenes DSM 30053; test: as above
Procedure, shortened: as §2

Escherichia coli IAI1 [10] = test: fold change of Cadaverine concentration vs plate DMSO controls (fold change (ratio)); higher = more amine produced, active = hit call of the paper (significant change in both replicates, either direction)
Procedure, shortened: as §2

[11] = test system: Klebsiella aerogenes DSM 30053; test: as above
Procedure, shortened: as §2

[12] = test system: Ruminococcus gnavus DSM 108212; test: fold change of 2-Phenylethylamine concentration vs plate DMSO controls (fold change (ratio)); higher = more amine produced, active = hit call of the paper (significant change in both replicates, either direction)
Procedure, shortened: as §2

Structure (SMILES) | growth [1] | growth (Escherichia coli IAI1 [2]) | growth [3] | growth [4] | fold change of Histamine concentration [5] | fold change of Tryptamine concentration [6] | fold change of Tryptamine concentration [7] | fold change of Putrescine concentration (Escherichia coli IAI1 [8]) | fold change of Putrescine concentration [9] | fold change of Cadaverine concentration (Escherichia coli IAI1 [10]) | fold change of Cadaverine concentration [11] | fold change of 2-Phenylethylamine concentration [12]
NC[C@H]1O[C@H](O[C@H]2[C@H](O)[C@@H](O[C@H]3O[C@H](CO)[C@@H](O)[C@H](N)[C@H]3O)[C@H](N)C[C@@H]2N)[C@H](N)C[C@@H]1O [Tobramycin] (20 µM) | 1.09 | 0.95 | 0.772 | 0.73 | 0.65 (active) | 1.13 (inactive) | 0.946 (inactive) | 0.911 (inactive) | 0.922 (inactive) | 0.889 (inactive) | 0.978 (inactive) | 0.941 (inactive)
CC[C@H]1OC(=O)[C@H](C)[C@@H](O[C@H]2C[C@@](C)(OC)[C@@H](O)[C@H](C)O2)[C@H](C)[C@@H](O[C@@H]2O[C@H](C)C[C@H](N(C)C)[C@H]2O)[C@](C)(O)C[C@@H](C)CN(C)[C@H](C)[C@@H](O)[C@]1(C)O [Azithromycin] (20 µM) | 0 | 0.212 | 0.39 | 0.162 | 0.0612 (active) | 0.0425 (active) | 0.0983 (active) | 0.366 (inactive) | 0.425 (active) | 0.633 (active) | 0.99 (inactive) | 0.115 (active)
OCCN1CCN(CC/C=C2/c3ccccc3Sc3ccc(Cl)cc32)CC1 [Zuclopenthixol dihydrochloride] (20 µM) | 0.904 | 1.25 | 1.01 | 0.937 | 1.03 (inactive) | 0.993 (inactive) | 0.919 (inactive) | 1.31 (inactive) | 0.994 (inactive) | 1.09 (inactive) | 0.992 (inactive) | 0.947 (inactive)
O=c1[nH]cnc2c1ncn2[C@@H]1O[C@H](CO)[C@@H](O)[C@H]1O [Inosine] (20 µM) | 0.976 | 1.01 | 1.01 | 0.919 | 1.01 (inactive) | 1.06 (inactive) | 0.997 (inactive) | 1.02 (inactive) | 1.02 (inactive) | 1.01 (inactive) | 0.997 (inactive) | 0.963 (inactive)
NC(=O)[C@@H]1CCCN1C(=O)[C@H](Cc1c[nH]cn1)NC(=O)[C@@H]1CCC(=O)N1 [Thyrotropin-Releasing Hormone] (20 µM) | 0.956 | 0.979 | 1.02 | 0.996 | 0.966 (inactive) | 0.998 (inactive) | 1 (inactive) | 1.02 (inactive) | 1 (inactive) | 0.999 (inactive) | 1 (inactive) | 0.998 (inactive)
Cn1nnnc1SCC1=C(C(=O)O)N2C(=O)[C@@H](NC(=O)[C@H](O)c3ccccc3)[C@H]2SC1 [Cefamandole sodium salt] (20 µM) | 0 | 0.0343 | 1.08 | 0.971 | 1.04 (inactive) | 0.0204 (active) | 0.141 (active) | 0.968 (inactive) | 1.02 (inactive) | 2.1 (active) | 1.06 (inactive) | 0.118 (active)
CN1CCN(C(c2ccccc2)c2ccccc2)CC1 [Cyclizine hydrochloride] (20 µM) | 0.981 | 0.984 | 0.972 | 1.16 | 1.07 (inactive) | 0.968 (inactive) | 0.996 (inactive) | 1 (inactive) | 1 (inactive) | 1.02 (inactive) | 0.987 (inactive) | 1.03 (inactive)
OC[C@H]1O[C@@H](n2cnc3cncnc32)[C@H](O)[C@@H]1O [Nebularine] (20 µM) | 0.985 | 0.971 | 1.01 | 0.831 | 0.982 (inactive) | 0.874 (inactive) | 0.943 (inactive) | 0.795 (inactive) | 1.01 (inactive) | 0.943 (inactive) | 0.998 (inactive) | 0.946 (inactive)
Cn1nnc2c(C(N)=O)ncn2c1=O [Temozolomide] (20 µM) | 1.09 | 0.982 | 0.992 | 1.23 | 0.956 (inactive) | 0.977 (inactive) | 1.02 (inactive) | 1 (inactive) | 0.989 (inactive) | 1.02 (inactive) | 0.998 (inactive) | 1.01 (inactive)
c1ccc(CC2=NCCN2)cc1 [Tolazoline hydrochloride] (20 µM) | 1.05 | 1 | 0.977 | 0.841 | 1.07 (inactive) | 0.962 (inactive) | 0.996 (inactive) | 0.996 (inactive) | 1.02 (inactive) | 1.06 (inactive) | 0.99 (inactive) | 1 (inactive)
NC(CO)C(=O)NNCc1ccc(O)c(O)c1O (stereo not drawn) [Benserazide hydrochloride] (20 µM) | 0.879 | 1.06 | 0.985 | 0.988 | 1.08 (inactive) | 0.965 (inactive) | 1.03 (inactive) | 1.19 (inactive) | 1.03 (inactive) | 0.994 (inactive) | 0.991 (inactive) | 1.03 (inactive)
CCC[C@H](N[C@@H](C)C(=O)N1[C@H](C(=O)O)C[C@@H]2CCCC[C@@H]21)C(=O)OCC [Perindopril] (20 µM) | 0.997 | 1 | 1.05 | 1.21 | 0.997 (inactive) | 0.965 (inactive) | 1.02 (inactive) | 0.914 (inactive) | 1.03 (inactive) | 0.993 (inactive) | 1.01 (inactive) | 0.995 (inactive)
C1N2CN3CN1CN(C2)C3 [Methenamine] (20 µM) | 0.885 | 0.986 | 1.02 | 1.16 | 0.978 (inactive) | 1.05 (inactive) | 1.04 (inactive) | 1.01 (inactive) | 0.982 (inactive) | 1 (inactive) | 0.993 (inactive) | 1.03 (inactive)
S=C([S-])NCCNC(=S)[S-].S=C([S-])NCCNC(=S)[S-].[Mn+2].[Zn+2] (20 µM) | 0.889 | 0.959 | 0.994 | 1.01 | 0.985 (inactive) | 1.14 (inactive) | 1.12 (inactive) | 1.02 (inactive) | 0.852 (inactive) | 0.85 (inactive) | 1.07 (inactive) | 1.21 (inactive)
CCC(=O)O[C@@H](O[P@](=O)(CCCCc1ccccc1)CC(=O)N1C[C@H](C2CCCCC2)C[C@H]1C(=O)O)C(C)C [Fosinopril] (20 µM) | 1.01 | 1.09 | 1.05 | 1.08 | 1.06 (inactive) | 0.979 (inactive) | 1.05 (inactive) | 1.3 (inactive) | 1.01 (inactive) | 0.939 (inactive) | 1 (inactive) | 1.08 (inactive)
Clc1ccc(C(Cn2ccnc2)OCc2csc3c(Cl)cccc23)c(Cl)c1 (stereo not drawn) [Sertaconazole nitrate] (20 µM) | 0.896 | 1.1 | 0.993 | 0.501 | 0.978 (inactive) | 1.12 (inactive) | 0.435 (active) | 1.08 (inactive) | 0.954 (inactive) | 0.973 (inactive) | 1.03 (inactive) | 0.591 (inactive)
CCCCC(C)(O)C/C=C/[C@H]1[C@H](O)CC(=O)[C@@H]1CCCCCCC(=O)OC (mixture of isomers) [Misoprostol] (20 µM) | 1.14 | 0.994 | 1.03 | 1.19 | 1.04 (inactive) | 0.979 (inactive) | 0.987 (inactive) | 0.988 (inactive) | 1.02 (inactive) | 0.994 (inactive) | 0.995 (inactive) | 0.945 (inactive)
Nc1c2ccccc2nc2ccccc12 [Aminacrine] (20 µM) | 0.903 | 1.11 | 0.922 | 1.45 | 1.07 (inactive) | 0.923 (inactive) | 0.911 (inactive) | 1.15 (inactive) | 0.952 (inactive) | 1.29 (active) | 0.964 (inactive) | 0.947 (inactive)
CCOC(=O)NNc1nncc2ccccc12 [Todralazine hydrochloride] (20 µM) | 0.521 | 1.14 | 1.04 | 1 | 0.967 (inactive) | 0.506 (inactive) | 0.955 (inactive) | 1.02 (inactive) | 0.984 (inactive) | 1.04 (inactive) | 1.01 (inactive) | 1.03 (inactive)
NS(=O)(=O)c1cc2c(cc1C(F)(F)F)NCNS2(=O)=O [Hydroflumethiazide] (20 µM) | 0.947 | 1.05 | 0.989 | 0.941 | 0.965 (inactive) | 0.92 (inactive) | 0.987 (inactive) | 1.06 (inactive) | 1.01 (inactive) | 1 (inactive) | 1.01 (inactive) | 0.935 (inactive)
O=C(O)/C=C/c1ccc(Cn2ccnc2)cc1 [Ozagrel hydrochloride] (20 µM) | 0.923 | 0.982 | 0.994 | 0.975 | 1.02 (inactive) | 1.01 (inactive) | 1.04 (inactive) | 1.01 (inactive) | 0.993 (inactive) | 1.01 (inactive) | 0.986 (inactive) | 0.999 (inactive)
CCCCCCCCCCCCCCCCCCCCCC(=O)Nc1ccn([C@@H]2O[C@H](CO)[C@@H](O)[C@@H]2O)c(=O)n1 [Enocitabine] (20 µM) | 0.978 | 0.973 | 0.98 | 0.975 | 1.03 (inactive) | 0.984 (inactive) | 0.913 (inactive) | 1.01 (inactive) | 1.01 (inactive) | 1.01 (inactive) | 1.02 (inactive) | 0.866 (inactive)
CN(C)CCOC(c1ccccc1)c1ccccc1.Cn1c(=O)c2[nH]c(Cl)nc2n(C)c1=O [Dimenhydrinate] (20 µM) | 0.99 | 0.985 | 0.954 | 1.06 | 1.05 (inactive) | 1.02 (inactive) | 1.02 (inactive) | 0.995 (inactive) | 1.01 (inactive) | 0.985 (inactive) | 0.985 (inactive) | 1.03 (inactive)
O=C1c2c(O)ccc(O)c2C(=O)c2c(NCCNCCO)ccc(NCCNCCO)c21 [Mitoxantrone dihydrochloride] (20 µM) | 0.733 | 0.831 | 1.02 | 1.24 | 0.924 (inactive) | 1.01 (inactive) | 0.978 (inactive) | 0.999 (inactive) | 1.02 (inactive) | 0.988 (inactive) | 1.04 (inactive) | 0.958 (inactive)
